# MEKK3 PB1 HTS: modulators (inhibitors or enhancers) of MEK5 binding to human MEKK3 PB1 domain; Q99759; bead-based flow cytometry, Alexa488-MEK5 binding to MEKK3; actives lie on both sides; 0 = blocked by unlabeled MEK5, 100 = vehicle; binding response (% of control), % at 10 µM; 290,000 tested, 1.4% active;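 active = binding response more than 3 SD above or below the average of its plate-row segment, actives on both sides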;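 note: Alexa488 bead fluorescence after subtracting the streptavidin-only scavenger bead signal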
# Arbovirus inh: blocks arbovirus infection; arbovirus infection cell-based antiviral screen; inhibition, % at 10 µM; 200,000 tested, 0.37% active; in the data active = inhibition above about 30%
# MEKK2 mut-MEK5: signal of MEK5 binding to mutant human MEKK2 PB1 domain; bead flow cytometry, Alexa488-MEK5 binding to MEKK2 mutant; 290,000 tested, 0.35% active; AID 1530; percent response, % at 10 µM; in the data active = percent response above about 24%, passing the limit was not always enough
# Pf gamet viab: kills late stage P. falciparum gametocytes. P. falciparum stage V gametocytes, ATP luminescence, 24 h. inhibition, % at 10.9 µM. 150,000 tested, 0.065% active;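 active = inhibition above the mean plus 3 SD of compounds within the control limits, set per campaign, cut at about 38% in these data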;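 note: 0% = DMSO wells and 100% = medium only without gametocytes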
# MEKK2wt PB1 HTS: raises or lowers MEK5 binding to wildtype human MEKK2 PB1 domain; Q9Y2U5; bead flow cytometry, Alexa488-MEK5 binding to MEKK2 WT; actives lie on both sides; binding response (% of control), % at 10 µM; 290,000 tested, 1.1% active; in the data active = binding response below about 67% or above about 130%
# MEKK2wt confirm: raises or lowers MEK5 binding to wildtype human MEKK2, retest; shares compounds with MEKK3 PB1 HTS; bead flow cytometry, Alexa488-MEK5 binding to MEKK2 WT; actives lie on both sides; binding response (% of control), % at 10 µM; 5,900 tested, 2.4% active; in the data active = binding response below about 16% or above about 210%; inactive = in between
# MEKK2mut confirm: signal of MEK5 binding to mutant human MEKK2, retest; shares compounds with MEKK3 PB1 HTS; bead flow cytometry, Alexa488-MEK5 binding to MEKK2 mutant; percent response, % at 10 µM; 5,900 tested, 2% active; in the data active = percent response mostly above about 71%, no sharp cut-off; inactive = mostly below about 38%;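 note: higher means compound restores mutant binding toward wildtype level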
# MEKK3 confirm: MEKK3-MEK5 PB1 inhibition, single concentration confirmation. shares compounds with MEKK3 PB1 HTS. bead flow cytometry, Alexa488-MEK5 binding to MEKK3; active compounds read low. binding response (% of control), % at 10 µM. 5,900 tested, 1.8% active;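 active = binding response below 72% of control, or above a set upper limit, though filed actives all read lower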;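 note: 100% = DMSO only wells and 0% = binding blocked by excess unlabeled MEK5; lower values mean stronger disruption of MEK5 binding to MEKK3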
# Numbers without * were called inactive; · = no result given; [ ] = dose if it differs, or a comment. Most compounds without a hit are left out; they make up all but 2.4% or so of the library.
SMILES,MEKK3 PB1 HTS,Arbovirus inh,MEKK2 mut-MEK5,Pf gamet viab,MEKK2wt PB1 HTS,MEKK2wt confirm,MEKK2mut confirm,MEKK3 confirm
COCCCNC(=O)c1ccc(Cn2c(=O)c3ccccc3n(CC(=O)NCc3ccco3)c2=O)cc1,96,-8,-4,-4,94,·,·,·
CCCCc1n[nH]c(=S)n1Cc1ccc(C)cc1,48*[inhibitor],4,-17,16,65,104,2,106
CCOC(=O)c1cc(-c2ccc(OC(F)F)cc2)nc2c1c(=O)[nH]c(=O)n2C,88,5,-3,20,92,·,·,·
CCN(CC)CCNC(=O)c1cn(-c2ccccc2)nc1-c1cccs1,·,-33,·,25,·,·,·,·
O=C(Nc1cc(F)ccc1F)C1CCN(S(=O)(=O)c2cccc3nonc23)CC1,101,·,-2,·,97,·,·,·
COC(=O)[C@H]1C[C@@H]1[C@H](N)c1ccccc1,100,·,6,-10,98,·,·,·
CC(C)c1nc2c(s1)CCc1onc(-c3cccc([N+](=O)[O-])c3)c1-2,·,·,·,-15,·,·,·,·
CCc1sc(-c2c(C#N)c(N)nc3c2CCCCCC3)cc1[N+](=O)[O-],1.0*[inhibitor],-3,-39,·,1.0*[inhibitor],99,-3,105
COc1ccccc1NS(=O)(=O)c1cc(NC(=O)Nc2ccc(Cl)cc2Cl)ccc1N1CCCCC1,95,10,5,·,89,·,·,·
CC(Sc1nc(-c2ccccc2)cc(C(F)(F)F)n1)C(=O)N1CCC(C(N)=O)CC1 (centres undefined),75*[inhibitor],4,-12,·,83,97,-5,100
COc1ccc(-c2noc(CNS(=O)(=O)c3ccc(NC(C)=O)cc3)n2)cc1OC,99,·,5,·,103,·,·,·
O=C(c1ccc2snnc2c1)N1CCN(c2ccccc2)CC1,129*,12,8,-1,131,92,-8,95
CCOC(=O)c1c(NC(=O)CN2C(=O)CN(C)C2=O)sc(C)c1C,102,-5,-2,·,96,·,·,·
COc1ccc(OC)c(C2C=C(c3ccc(C)c(C)c3)Nc3nnnn32)c1 (centres undefined),1.0*[inhibitor],22,-47,·,0.0*[inhibitor],96,1,104
OCc1nc2ccccc2n1CCCCOc1ccccc1,·,·,·,-23,·,·,·,·
CC(=O)Nc1ccc(S(=O)(=O)Nc2cccc(-c3csc(C)n3)c2)cc1,100,0,-5,17,98,·,·,·
O=C(CN1CCOCC1)Nc1ncc(Cc2ccccc2Cl)s1,103,7,4,·,102,·,·,·
Cc1ccc(-n2c(SCC(=O)N3CC(=O)Nc4ccccc43)nc3ccccc3c2=O)cc1C,136*,-6,0,17,99,92,-6,97
Cc1nn(C)cc1/C=C(/C#N)C(N)=O,149*,-9,1,10,109,100,-6,99
CNC(=O)OC(C)CNS(=O)(=O)c1ccc(C)cc1 (centres undefined),2.0*[inhibitor],5,-21,·,2.0*[inhibitor],104,18,104
COc1ccc(CNCCC(c2ccccc2)c2ccc(OC(C)C)cc2)cc1OC (centres undefined),106,·,22,·,151*,147,34,110
Cc1ccccc1SCCNC(=O)c1ccccc1Br,99,-2,-5,-3,97,·,·,·
CC(C)NC(=S)N1CCN(Cc2ccc3c(c2)OCO3)CC1,91,2,-3,-13,91,·,·,·
CCC(C)c1ccccc1NC(=O)COC(=O)c1ccc(N2CCCC2)c([N+](=O)[O-])c1 (centres undefined),132*,5,0,3,100,104,1,106
Cc1ccc(NC(=O)CCCN2C(=O)c3cccc4cccc(c34)C2=O)cc1,145*,-10,1,-30,110,100,1,104
COc1cccc(-c2cccc(NC(=O)C3CCN(Cc4cnn(C)c4)CC3)c2)c1,98,·,8,·,105,·,·,·
N#Cc1cccc(NC(=O)CC2CCCCC2)c1,100,-1,-34,-13,-3.0*[inhibitor],97,-1,101

# Compound activity (PubChem)
